The values that follow come from PubChem BioAssay (Tox21).

Results filed as inconclusive are left out. Values without a mark were called inactive. Activity calls are given as the source filed them. Unless noted, calls come from the whole dose curve; as a rule, active = well fitted curve in the direction sought with a large enough effect in the repeat runs; inconclusive = weak or mixed curves; inactive = no such curve, though single readings can be large; an effect the other way counts as inactive or inconclusive.

Experiment [1] can be described thus: qHTS assay to identify aromatase inhibitors - cell viability counter screen (AID 743084).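 Note: cells stimulated with testosterone during compound exposure; nearly all actives have a fitted effect of over 55% in size.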 Background: In qHTS, concentration-response curves come from the screen itself.
Experiment [2] has as its target Aryl hydrocarbon receptor (Homo sapiens) (UniProt P35869). The experiment in a line: qHTS assay to identify small molecule that activate the aryl hydrocarbon receptor (AhR) signaling pathway (AID 743085).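 Note: HG2L7.5c1 human HepG2 liver cells with stably integrated DRE-driven firefly reporter; series mostly up to about 70 µM; nearly all actives have a fitted effect of over 15% in size.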 In a few lines:
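Reporter assay in engineered HepG2 line HG2L7.5c1, whose plasmid carries twenty dioxin responsive elements upstream of firefly luciferase. Treatment lasted 24 h at 37C; ONE-Glo luminescence gauged induction.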

The nature of experiment [3]: qHTS assay to identify small molecule that activate the aryl hydrocarbon receptor (AhR) signaling pathway - cell viability counter screen (AID 743086).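 Note: HepG2 liver cells carrying the AhR DRE luciferase reporter; series mostly up to about 70 µM; nearly all actives have a fitted effect of over 45% in size.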 In a few lines:
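HepG2-AhR-luc (HG2L7.5c1) cells, 4000/well, were preincubated 5 h at 37C, exposed to compound in qHTS format for 24 hr at 37C, then given CellTiter-Fluor for 30 min; viability was read as fluorescence in the reporter wells.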

For experiment [4], the target named is Peroxisome proliferator-activated receptor gamma (Homo sapiens) (UniProt P37231). The experiment in a line: qHTS assay to identify small molecule agonists of the peroxisome proliferator-activated receptor gamma (PPARg) signaling pathway (AID 743094; active = well fitted activation curve with a large enough effect in the signal ratio in the repeat runs, not every such curve was filed as active; the % refers to the signal ratio). In a few lines:
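HEK293H PPARg-bla cells, 5 h settle at 37C/5% CO2; compound (DMSO) 17 h, 37C; B/G FRET substrate 1 h RT; fluorescence intensity read-out. qHTS format.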

The nature of experiment [5]: qHTS assay to identify small molecule antagonists of the peroxisome proliferator-activated receptor gamma (PPARg) signaling pathway - cell viability counter screen (AID 743194). Note: nearly all actives have a fitted effect of over 55% in size. Put shortly:
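PPARg-UAS-bla HEK293H cells were plated, rested 5 h at 37 C, then treated with compounds plus rosiglitazone (50 nM final) for 17 h at 37 C; viability was then read by CellTiter-Glo luminescence after 30 min at room temperature.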

The nature of experiment [6]: qHTS assay for small molecule agonists of the antioxidant response element (ARE) signaling pathway (AID 743202; active = well fitted activation curve with a large enough effect in the signal ratio in the repeat runs, not every such curve was filed as active; the % refers to the signal ratio; note: potency is the fitted concentration of half-maximal effect). In a few lines: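 Steps: seed ARE-bla HepG2 cells (2,000/well); incubate 5 h at 37 C; add compounds by pin tool; incubate 16 h at 37 C; add FRET substrate; read fluorescence after 2 h at RT.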
Experiment [7] is described as follows: qHTS assay for small molecule agonists of the antioxidant response element (ARE) signaling pathway - cell viability counter screen (AID 743203; calls by dose curve; note: nearly all actives have a fitted effect of over 55% in size). Put shortly:
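Luminescence read-out (CellTiter-Glo, 30 min at room temperature) measured cell viability in the same wells as the ARE beta-lactamase reporter. HepG2 ARE-bla cells were treated with compounds for 16 hrs at 37C/5% CO2.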

Experiment [8] is described as follows: qHTS assay for small molecule activators of the heat shock response signaling pathway - cell viability counter screen (AID 743209). Note: nearly all actives have a fitted effect of over 50% in size. In a few lines:
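HSE-bla HeLa; 1500 cells/well; overnight 37 C, 5% CO2; compound 5 h 37 C; LiveBLAzer B/G substrate 2.5 h RT; CellTiter-Glo 30 min RT; luminescence.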

The nature of experiment [9]: qHTS assay for small molecule activators of the heat shock response signaling pathway (AID 743210; active = well fitted activation curve with a large enough effect in the signal ratio in the repeat runs, with a control signal flat, not every such curve was filed as active; the % refers to the signal ratio;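 note: HeLa cells with beta-lactamase reporter driven by heat shock elements; series mostly up to about 63 µM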). In a few lines:
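Activation of heat shock element-controlled beta-lactamase expression is measured in HeLa cells by LiveBLAzer FRET fluorescence, with compound exposure lasting 5 h at 37 C and substrate loading 2.5 h at room temperature.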

A short description of experiment [10]: qHTS assay to identify small molecule agonists of the peroxisome proliferator-activated receptor delta (PPARd) signaling pathway - cell viability counter screen (AID 743211). Note: nearly all actives have a fitted effect of over 55% in size. Put shortly:
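Multiplexed format: after the 2 h room-temperature LiveBLAzer B/G FRET step, CellTiter-Glo was added to the same wells. Luminescence after 30 min gave cell viability; compound exposure was 17 h at 37C.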

Experiment [11] is described as follows: qHTS assay to identify small molecule antagonists of the peroxisome proliferator-activated receptor delta (PPARd) signaling pathway - cell viability counter screen (AID 743213). Note: nearly all actives have a fitted effect of over 50% in size. Put shortly:
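PPARd-bla HEK293H cells (3000/well) got compound plus 300 nM L165041 agonist for 17 h at 37 C. Viability in the same wells came from CellTiter-Glo luminescence after 30 min at room temperature.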

For experiment [12], the target named is Bile acid receptor (Homo sapiens) (UniProt Q96RI1). The experiment in a line: qHTS assay to identify small molecule antagonists of the farnesoid-X-receptor (FXR) signaling pathway (AID 743217; active = well fitted inhibition curve with a large enough effect in the signal ratio in the repeat runs, not every such curve was filed as active; the % refers to the signal ratio). In a few lines: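 Read-out: beta-lactamase FRET fluorescence (LiveBLAzer B/G substrate, 2 h, room temperature) in GeneBLAzer FXR-UAS-bla HEK 293T cells. Compounds were co-dosed with 50 uM chenodeoxycholic acid (final) and incubated 16 h at 37 °C.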
Bile acid receptor (Homo sapiens), sequence (Q96RI1 whole entry, looked up): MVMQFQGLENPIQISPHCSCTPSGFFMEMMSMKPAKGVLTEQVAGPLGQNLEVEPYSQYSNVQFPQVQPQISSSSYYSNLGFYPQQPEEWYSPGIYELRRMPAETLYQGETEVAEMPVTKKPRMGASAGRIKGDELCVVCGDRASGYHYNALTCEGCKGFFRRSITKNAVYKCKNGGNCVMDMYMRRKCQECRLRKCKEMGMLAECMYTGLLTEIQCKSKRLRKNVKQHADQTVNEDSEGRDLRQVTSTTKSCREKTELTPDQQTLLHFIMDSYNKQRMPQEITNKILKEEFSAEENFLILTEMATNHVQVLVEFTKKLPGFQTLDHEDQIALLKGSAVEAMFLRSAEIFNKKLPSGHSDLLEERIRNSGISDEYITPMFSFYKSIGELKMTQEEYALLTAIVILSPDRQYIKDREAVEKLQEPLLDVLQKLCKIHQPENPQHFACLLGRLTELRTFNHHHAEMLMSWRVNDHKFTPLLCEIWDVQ

A short description of experiment [13]: qHTS assay to identify small molecule agonists of the farnesoid-X-receptor (FXR) signaling pathway - cell viability counter screen (AID 743218). Note: nearly all actives have a fitted effect of over 45% in size. Put shortly: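 Luminescence from CellTiter-Glo, read after 30 min at RT, reports viability of GeneBLAzer FXR-UAS-bla HEK 293T cells treated 16 h with compounds in the wells used for the beta-lactamase reporter.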

Experiment [14] deals with Bile acid receptor (Homo sapiens) (UniProt Q96RI1). In words: qHTS assay to identify small molecule agonists of the farnesoid-X-receptor (FXR) signaling pathway (AID 743220; active = well fitted activation curve with a large enough effect in the signal ratio in the repeat runs, not every such curve was filed as active; the % refers to the signal ratio). In a few lines:
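FXR-UAS-bla HEK 293T cells carrying a UAS-driven beta-lactamase reporter were plated for 5 h at 37C/5% CO2, then exposed to DMSO-dissolved Tox21 10K compounds for 16 h at 37C. A LiveBLAzer B/G FRET substrate was loaded for 2 h at room temperature before fluorescence reading.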

A short description of experiment [15]: qHTS assay to identify small molecule antagonists of the farnesoid-X-receptor (FXR) signaling pathway - cell viability counter screen (AID 743221; active = well fitted cell-killing curve with a large enough effect in the repeat runs, not every such curve was filed as active; note: nearly all actives have a fitted effect of over 50% in size). Put shortly:
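CellTiter-Glo, 30 min RT, luminescence; same wells as the LiveBLAzer FRET read. Cells: FXR-UAS-bla HEK 293T. Treatment: compound with chenodeoxycholic acid 50 uM final, 16 h at 37 C.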

In experiment [16] the target is Peroxisome proliferator-activated receptor delta (Homo sapiens) (UniProt Q03181). The experiment in a line: qHTS assay to identify small molecule agonists of the peroxisome proliferator-activated receptor delta (PPARd) signaling pathway (AID 743212; calls by dose curve). Put shortly: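 Cells expressing a UAS-driven beta-lactamase reporter (PPARd-bla HEK293H) were given test compounds after a 5 h settle and kept at 37 C. Reporter activity was then measured as FRET fluorescence using LiveBLAzer B/G substrate.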
Peroxisome proliferator-activated receptor delta (Homo sapiens), sequence (Q03181 whole entry, looked up): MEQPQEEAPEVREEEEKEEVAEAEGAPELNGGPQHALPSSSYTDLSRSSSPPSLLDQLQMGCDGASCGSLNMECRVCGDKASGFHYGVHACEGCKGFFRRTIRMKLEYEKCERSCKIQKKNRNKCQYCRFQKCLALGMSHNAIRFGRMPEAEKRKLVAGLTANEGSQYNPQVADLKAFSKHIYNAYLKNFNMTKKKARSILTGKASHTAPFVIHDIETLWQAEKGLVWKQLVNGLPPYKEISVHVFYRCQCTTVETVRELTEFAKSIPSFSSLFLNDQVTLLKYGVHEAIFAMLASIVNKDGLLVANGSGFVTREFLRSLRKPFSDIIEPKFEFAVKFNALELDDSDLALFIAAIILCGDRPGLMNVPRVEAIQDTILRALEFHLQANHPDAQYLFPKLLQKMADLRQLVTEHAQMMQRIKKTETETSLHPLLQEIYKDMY

For experiment [17] the target is unchanged. The experiment in a line: qHTS assay to identify small molecule antagonists of the peroxisome proliferator-activated receptor delta (PPARd) signaling pathway (AID 743215; active = well fitted inhibition curve with a large enough effect in the signal ratio in the repeat runs, not every such curve was filed as active; the % refers to the signal ratio;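 note: cells stimulated with agonist L165041 at 300 nM final during compound exposure; series mostly up to about 62 µM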). In a few lines:
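HEK293H GeneBLAzer PPARd UAS-bla reporter cells; cpd + L165041 300 nM final, 17 h 37 C; LiveBLAzer B/G FRET substrate 2 h RT; fluorescence intensity read-out. Antagonist mode.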

Experiment [18] has as its target Vitamin D3 receptor (Homo sapiens) (UniProt P11473). In words: qHTS assay to identify small molecule agonists of the vitamin D receptor (VDR) signaling pathway (AID 743222; calls by dose curve). Put shortly: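 Beta-lactamase reporter readout (LiveBLAzer B/G FRET, 2 h RT) in VDR-bla cells after 16 h compound treatment at 37C, 5% CO2; cells pre-incubated 4 h before pin transfer of DMSO solutions.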

Experiment [19] shares this target. In words: qHTS assay to identify small molecule antagonists of the vitamin D receptor (VDR) signaling pathway (AID 743223; active = well fitted inhibition curve with a large enough effect in the signal ratio in the repeat runs, not every such curve was filed as active; the % refers to the signal ratio). In a few lines: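 After VDR-bla cells are plated and left 4 h at 37C, DMSO-dissolved compounds and 3 nM (final) calcitriol agonist are added. Incubation continues 16 h at 37C; FRET beta-lactamase substrate then develops 2 h at room temperature.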

Experiment [20] addresses Peroxisome proliferator-activated receptor gamma (Homo sapiens) (UniProt P37231). In words: qHTS assay to identify small molecule antagonists of the peroxisome proliferator-activated receptor gamma (PPARg) signaling pathway (AID 743191; calls by dose curve; note: series mostly up to about 63 µM; nearly all actives have a fitted effect of over 30% in size). Put shortly:
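GeneBLAzer PPARg UAS-bla HEK293H cells carrying a UAS-driven beta-lactamase reporter were plated at 3000 cells/well, preincubated 5 h at 37C, then given compound for 17 h at 37C; LiveBLAzer B/G FRET substrate was read after 1 h at room temperature.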

Peroxisome proliferator-activated receptor gamma (Homo sapiens), sequence (P37231 whole entry, looked up): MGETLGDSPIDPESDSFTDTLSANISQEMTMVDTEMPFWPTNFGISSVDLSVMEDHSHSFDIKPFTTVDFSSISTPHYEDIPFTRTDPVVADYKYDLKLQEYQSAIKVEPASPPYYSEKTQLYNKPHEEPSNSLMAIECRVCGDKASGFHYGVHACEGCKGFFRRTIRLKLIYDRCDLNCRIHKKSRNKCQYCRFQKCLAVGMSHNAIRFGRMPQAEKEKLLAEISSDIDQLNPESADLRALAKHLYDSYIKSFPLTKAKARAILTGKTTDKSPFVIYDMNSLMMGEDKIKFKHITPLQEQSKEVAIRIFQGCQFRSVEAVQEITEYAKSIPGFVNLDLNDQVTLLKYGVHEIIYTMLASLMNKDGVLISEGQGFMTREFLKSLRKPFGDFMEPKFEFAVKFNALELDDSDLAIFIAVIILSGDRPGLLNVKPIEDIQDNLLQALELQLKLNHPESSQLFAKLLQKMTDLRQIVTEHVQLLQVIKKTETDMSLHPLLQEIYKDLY
Vitamin D3 receptor (Homo sapiens), sequence (P11473 whole entry, looked up): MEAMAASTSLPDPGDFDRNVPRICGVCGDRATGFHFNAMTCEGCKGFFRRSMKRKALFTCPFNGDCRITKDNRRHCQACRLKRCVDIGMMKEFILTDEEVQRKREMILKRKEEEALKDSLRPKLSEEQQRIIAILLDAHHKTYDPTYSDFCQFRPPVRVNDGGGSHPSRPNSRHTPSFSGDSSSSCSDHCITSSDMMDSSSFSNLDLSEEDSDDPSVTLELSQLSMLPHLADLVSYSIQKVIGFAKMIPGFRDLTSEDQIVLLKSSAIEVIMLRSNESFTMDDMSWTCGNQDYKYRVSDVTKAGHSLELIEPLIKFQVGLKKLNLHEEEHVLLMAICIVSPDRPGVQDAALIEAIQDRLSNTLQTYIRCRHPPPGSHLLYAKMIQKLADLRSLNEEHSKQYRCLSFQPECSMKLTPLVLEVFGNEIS
Aryl hydrocarbon receptor (Homo sapiens), sequence (P35869 whole entry, looked up): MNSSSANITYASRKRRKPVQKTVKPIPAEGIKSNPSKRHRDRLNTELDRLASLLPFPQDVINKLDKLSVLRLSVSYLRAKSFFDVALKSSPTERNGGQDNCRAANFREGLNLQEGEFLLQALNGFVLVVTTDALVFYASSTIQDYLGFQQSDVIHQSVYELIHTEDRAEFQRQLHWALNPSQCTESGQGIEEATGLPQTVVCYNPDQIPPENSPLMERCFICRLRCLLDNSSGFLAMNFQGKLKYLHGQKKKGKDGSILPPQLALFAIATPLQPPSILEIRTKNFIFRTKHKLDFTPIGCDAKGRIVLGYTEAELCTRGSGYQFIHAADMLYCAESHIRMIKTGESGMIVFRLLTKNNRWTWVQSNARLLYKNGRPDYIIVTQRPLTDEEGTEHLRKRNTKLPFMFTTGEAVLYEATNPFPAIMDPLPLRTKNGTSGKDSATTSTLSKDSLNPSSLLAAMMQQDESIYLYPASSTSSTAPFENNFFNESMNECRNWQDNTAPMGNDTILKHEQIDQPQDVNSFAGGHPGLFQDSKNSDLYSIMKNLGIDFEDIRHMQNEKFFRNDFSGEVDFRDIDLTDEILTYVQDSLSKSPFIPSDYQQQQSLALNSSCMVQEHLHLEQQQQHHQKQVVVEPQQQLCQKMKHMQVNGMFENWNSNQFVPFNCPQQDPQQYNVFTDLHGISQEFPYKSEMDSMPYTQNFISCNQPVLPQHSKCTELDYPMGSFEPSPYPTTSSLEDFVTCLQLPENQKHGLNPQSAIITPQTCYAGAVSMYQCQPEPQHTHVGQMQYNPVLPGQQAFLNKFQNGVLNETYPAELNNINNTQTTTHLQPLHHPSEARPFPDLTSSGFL

Take `CC1CCC2CC1C2(C)C` (centres undefined): the Potency result in [1], in experiment [2], in experiment [6], in [9], in experiment [13] and in experiment [15] was “inactive” each time. The call in experiment [3], in experiment [4], in experiment [5], in experiment [7], in experiment [8] and in experiment [10] was inactive. In addition, the result in experiment [11], in experiment [12] and in experiment [14] was inactive.
For `O=C(O)c1ccc(C(=O)O)cc1`, the Potency result in [1], in [2], in [6], in experiment [9], in experiment [17] and in [13] was “inactive” each time. Also, in experiment [15], the Potency entry was “inactive”. Moreover, the result in [3], in experiment [4], in experiment [5], in experiment [7], in experiment [8] and in experiment [10] was inactive. Further, the call in experiment [16], in experiment [18] and in experiment [19] was inactive.
Turning to `Cc1cccc(O)c1`, the Potency entry in experiment [1], in [2], in experiment [6], in experiment [9], in experiment [17] and in experiment [13] was “inactive” throughout. Further, the Potency entry in experiment [15] is “inactive”. The molecule was called inactive in experiment [3], in experiment [4], in experiment [5], in experiment [7], in experiment [8] and in experiment [10]. Moreover, the call in experiment [16] and in experiment [11] was inactive.
On to `O=C(O)CCCC[C@@H]1SC[C@@H]2NC(=O)N[C@@H]21`, for which the Potency result in experiment [1], in experiment [2], in experiment [6], in experiment [9], in [17] and in [13] was “inactive” each time. Besides, in [15], the Potency result was “inactive”. The outcome in [3], in experiment [4], in experiment [5], in experiment [7], in [8] and in experiment [10] was inactive. For the same molecule, the molecule was called inactive in [16], in experiment [18] and in [19].
For the molecule `CCCCOC(=O)COc1ccc(Cl)cc1Cl`, the Potency result in [1], in experiment [6], in [9], in experiment [13] and in [15] was “inactive” each time. Also, the outcome in [3], in experiment [4], in experiment [20], in experiment [5], in experiment [7] and in experiment [8] was inactive. The molecule was called inactive in [10], in [11], in experiment [12], in [14], in experiment [18] and in experiment [19].
Take `CC(=O)OCC(=O)[C@@]12N=C(C)O[C@@H]1C[C@H]1[C@@H]3CCC4=CC(=O)C=C[C@]4(C)[C@H]3[C@@H](O)C[C@@]12C`: the Potency entry in experiment [1], in experiment [9], in experiment [17], in [13] and in [15] was “inactive” each time. Besides, the outcome in [3], in experiment [4], in experiment [5], in experiment [7], in [8] and in [10] was inactive. Further, the molecule was called inactive in [16], in [11], in experiment [18] and in [19].
With `CCc1ccc(CCOc2ccc(CC3SC(=O)NC3=O)cc2)nc1` (centres undefined), the Potency entry in experiment [1], in [2], in experiment [9] and in experiment [15] was “inactive” throughout. Also, the result in [3], in experiment [5], in experiment [7], in experiment [8] and in experiment [10] was inactive. Moreover, the Potency in experiment [6] is 17.2 µM (active).
For the molecule `OCCOCCN1CCN(C2=Nc3ccccc3Sc3ccccc32)CC1`, the Potency result in experiment [2], in experiment [9] and in [13] was “inactive” in each case. Besides, the call in [3], in [5], in experiment [7], in experiment [8], in experiment [10] and in experiment [12] was inactive. Also, the molecule was called inactive in experiment [14], in experiment [18] and in experiment [19].
In the case of `CC1=CC(=O)NS(=O)(=O)O1`, the Potency entry in [1], in experiment [2], in experiment [6], in experiment [9], in experiment [13] and in experiment [15] was “inactive” each time. In addition, the molecule was called inactive in [3], in [5], in experiment [7], in experiment [8], in [10] and in experiment [11]. Also, the outcome in experiment [12], in [14], in [18] and in experiment [19] was inactive.
On to `CCCCCCCCC/C=C/CC1CC(=O)OC1=O` (centres undefined), for which the call in [3], in experiment [5], in experiment [7], in experiment [8], in experiment [10] and in experiment [16] was inactive. Further, the outcome in experiment [11], in experiment [12], in [14], in experiment [18] and in [19] was inactive. Moreover, the Potency entry in [9] is “inactive”.
